Data as given in PubChem BioAssay AID588689 (Southern Research Specialized Biocontainment Screening …, 2011).
About 1,000 (0.29%) of roughly 340,000 compounds were called active. No stated cut-off is given here; in the data, inconclusive means inhibition above about 29% without an active follow-up result; inactive means below that. Not all results are given here. Measured potencies and affinities stand elsewhere.

Biological target: Genome polyprotein (Dengue virus type 2 (strain 16681-PDK53)) (UniProt P29991)
Assay: flavivirus cap methylation enzyme inhibition – biochemical, confirmation dose response, primary screen (AID 588689)
Conditions: Dengue-2 NS5 methyltransferase capping enzyme assay, at 25 µM, stronger effect = higher value
[1] = measured here: pilot screen replicate inhibition

Compound	inhibition	inhibition [1] [%]
CC12CCC(=O)N1C(C(=O)Nc1nccs1)CS2 (stereo not drawn)	-5.93% (inactive)	–
O=C(O)CSc1nc(-c2ccccc2)nc2c1oc1ccccc12	5.73% (inactive)	–
Cc1nc(SCC(=O)O)c2oc3ccccc3c2n1	-1.65% (inactive)	–
CC(C)(C)c1ccc(C(=O)Nc2c3c(nn2C(C)(C)C)CS(=O)(=O)C3)cc1	-9.75% (inactive)	–
CCCOC(=O)CSC1=C(C#N)C(c2ccccc2OC)C(C#N)C(=O)N1 (stereo not drawn)	-15.9% (inactive)	–
CNC(=O)CC1C(=O)N(C)C(=S)N1NC(=O)c1ccccc1 (stereo not drawn)	2.33% (inactive)	–
COc1cc(C)ccc1OCCOc1ccccc1Cl	-4.77% (inactive)	–
COc1cc(CO)cc(Br)c1OCC(=O)O	-12.1% (inactive)	–
CCc1ccc(N=C2NC(=O)/C(=C/c3ccc(OCC(=O)O)c(OC)c3)S2)cc1	-3.47% (inactive)	–
Cc1ccc(S(=O)(=O)NCCC(=O)Nc2nccs2)cc1	-0.76% (inactive)	–
Cc1cccc(N(CC(=O)Nc2ccccc2-c2ccccc2)S(=O)(=O)c2ccccc2)c1C	1.45% (inactive)	–
CC(C)(C)c1csc(CS(=O)(=O)c2ccccn2)n1	-4.67% (inactive)	–
Cc1ccc(NC(=O)c2ccc(S(=O)(=O)Nc3c(C)n(C)n(-c4ccccc4)c3=O)cc2)nc1	-5.09% (inactive)	–
CSc1nnc(-c2ccccc2)c(-c2ccccc2)n1	-5.41% (inactive)	–
Cc1cccc(NC(=O)CSc2nnc(-c3ccco3)o2)c1C	3.22% (inactive)	–
O=C(CSc1nnc(-c2ccco2)c(-c2ccco2)n1)c1ccccc1	29.5% (inactive)	–
Cc1cccc(NC(=O)CSc2nnc(-c3ccco3)c(-c3ccco3)n2)c1	25.8% (inactive)	–
Cc1ccccc1NC(=O)CSc1n[nH]c(-c2ccco2)n1	0.76% (inactive)	–
Cc1ccc(NC(=O)CSc2nnc(-c3ccco3)c(-c3ccco3)n2)cc1	14.3% (inactive)	–
COc1cccc(NC(=O)c2ccc3c(O)c(S(=O)(=O)c4ccccc4)c(=O)[nH]c3c2)c1	4.09% (inactive)	–
CCCCn1c(N)c(N(CC(C)C)C(=O)CC2CCCCC2)c(=O)[nH]c1=O	-11.5% (inactive)	–
C[C@@H]1CC2[C@@H]3CC[C@H]4CC(=O)CC[C@]4(C)C3=CC[C@]2(C)[C@@]1(O)C(=O)CO (stereo partly drawn)	-1.96% (inactive)	–
CC1=C(C(=O)Nc2cccc(C(=O)NC(C)c3ccccc3)c2)SCCO1 (stereo not drawn)	-4.13% (inactive)	–

Compound	inhibition	inhibition [1] [%]
CCOc1cc(C(=O)O)cc(Cl)c1OCC#N	-2.72% (inactive)	–
CCOc1cc(C=O)cc(Cl)c1OCC(N)=O	-2.73% (inactive)	–
O=c1[nH]c2ccc(S(=O)(=O)N3CCN(Cc4ccccc4)CC3)cc2[nH]c1=O	-2.74% (inactive)	–
CC(=O)Nc1ccc(-c2csc(NC(=O)C3CCN(S(=O)(=O)c4cccs4)CC3)n2)cc1	-5.78% (inactive)	–
Cc1ccc(N2C(=O)c3ccccc3C2=O)cc1C	-5.39% (inactive)	–
Cc1ccc(N2C(=O)c3ccc(C(=O)O)cc3C2=O)cc1C	9.14% (inactive)	–
COC(=O)c1c(C(=O)OC)c(-c2ccccc2)n2c1CCC2	1.6% (inactive)	–
O=C(O)/C(=C\c1ccc(Cl)c([N+](=O)[O-])c1)c1ccc(S(=O)(=O)N2CCCC2)s1	0.37% (inactive)	–
O=C(O)/C(=C/c1ccc(Cl)c([N+](=O)[O-])c1)c1ccc(S(=O)(=O)N2CCCCC2)s1	15.9% (inactive)	–
O=C(CN1C(=O)C2CCCCC2C1=O)OCC(=O)c1ccc(Cl)s1 (stereo not drawn)	-7.27% (inactive)	–
O=S(=O)(c1ccc(=S)[nH]c1)N1CCOCC1	-8.4% (inactive)	–
COC(=O)c1cccc(NC(=O)C2CCCN2C(=O)c2cccs2)c1 (stereo not drawn)	-0.73% (inactive)	–
Cc1cc(C(=O)N/N=C2/CC(C)CC(C)(C)C2)c(C)o1 (stereo not drawn)	-5.92% (inactive)	–
CC1(C)CC(=O)C2=C(C1)c1c(ccc3ccccc13)NC2c1ccc(C(=O)O)cc1 (stereo not drawn)	2.04% (inactive)	–
CC1(C)CC(=O)C2=C(C1)c1c(ccc3ccccc13)NC2c1ccco1 (stereo not drawn)	-4.19% (inactive)	–
COc1ccc(S(=O)(=O)N2CCN(c3ccccc3OC)CC2)cc1C(=O)N1CCCCC1	-9.14% (inactive)	–
Cc1ccccc1OCC(=O)NNC(=S)NC(=O)c1ccccc1[N+](=O)[O-]	-8.89% (inactive)	–
O=C(COc1ccc(Br)cc1)NNC(=S)NC(=O)c1ccccc1[N+](=O)[O-]	10.8% (inactive)	–
Cc1ccsc1CN(C)Cc1nc(C2CC2)no1	1.78% (inactive)	–
CCOc1ccc(C=NNc2ccc(S(=O)(=O)Nc3ccccc3C(=O)O)cc2[N+](=O)[O-])cc1OC	7.77% (inactive)	–
CSc1ccc(C=NNc2ccc(S(=O)(=O)Nc3ccccc3C(=O)O)cc2[N+](=O)[O-])cc1	18.3% (inactive)	–
CCOc1cccc(C=NNc2ccc(S(=O)(=O)Nc3ccccc3C(=O)O)cc2[N+](=O)[O-])c1O	9.55% (inactive)	–
COc1ccccc1NS(=O)(=O)c1ccc(N/N=C/c2c(C)nn(-c3ccccc3)c2N2CCCC2)c([N+](=O)[O-])c1	0.96% (inactive)	–

Compound	inhibition	inhibition [1] [%]
CCN(Cc1ccccc1)C(=O)c1ccc(C(=O)N(CC)Cc2ccccc2)cc1	-1.55% (inactive)	–
CCc1nc(SCc2ccccc2)n[nH]1	8.1% (inactive)	–
Cc1cc(C(F)(F)F)c(C#N)c(SCC(=O)NC(C)(C)C)n1	-2.7% (inactive)	4.83
COc1cccc(O)c1CN1CCC(n2nccc2NC(=O)c2ccc3c(c2)OCO3)CC1	-3.24% (inactive)	–
CCCCSc1n[nH]c(N)n1	-2.73% (inactive)	–
COc1cccc(NC(=O)Cc2nnc(SCC(=O)NC3=NCCS3)n2C)c1	-1.78% (inactive)	–
CCOc1cc(C(=O)N2CCN=C2SC)cc(OCC)c1OCC	-0.73% (inactive)	–
CCCCCCN1C[C@H](n2cc(C3CC3)nn2)[C@@H](O)C[C@@H]1c1ccc(C)cc1	0% (inactive)	–
COc1ccc(NC2=NCCC(=O)N2Cc2cccs2)cc1	3.14% (inactive)	–
CN(C)/N=C/c1c(O)ccc2ccccc12	10.4% (inactive)	–
OCC(CO)(CO)N=Cc1c(O)ccc2ccccc12	24.8% (inactive)	–
COc1ccc(NC(=O)/C=C/c2ccccc2)c([N+](=O)[O-])c1	-2.2% (inactive)	–
CC(=O)N1c2ccccc2NC2=C(C(=O)CCC2)C1c1ccco1 (stereo not drawn)	9.11% (inactive)	–
Cn1cccc1/C=C1/SC(=S)N(CC(=O)O)C1=O	3.63% (inactive)	–
CCn1c(C)cc(/C=C2/SC(=S)N(CC(=O)O)C2=O)c1C	-89.8% (inactive)	–
Cn1cccc1/C=C1\SC(=S)N(CC(=O)O)C1=O	-7.69% (inactive)	–
O=[N+]([O-])c1ccc(COc2ccc(Br)cc2CN2CCOCC2)cc1	-3.16% (inactive)	–
O=C(O)CCN1C(=O)/C(=C\c2ccc(OCc3ccccc3)c(OCc3ccccc3)c2)SC1=S	8.45% (inactive)	–
O/N=C/c1cc(Br)ccc1OCc1ccc(F)cc1	-7.14% (inactive)	–
O=C1CCc2cc(S(=O)(=O)Nc3ccccc3)cc3c2N1CCC3	-5.11% (inactive)	–
CCOc1cccc(N2CCN(CCNC(=O)Nc3ccc(C)cc3)CC2)c1C	-3.11% (inactive)	–
CC(C)N(C(=O)[C@H]1C[C@H](CC(=O)NCc2ccco2)C(=O)N2CCc3c([nH]c4cc(CCC(=O)N(C)C)ccc34)[C@]12C)C(C)C	-2.31% (inactive)	1.51
Cc1ccc(-c2nnn(CC(=O)N(c3ccccc3F)C(C(=O)NC3CCCC3)c3ccncc3)n2)o1 (stereo not drawn)	5.7% (inactive)	–

Compound	inhibition	inhibition [1] [%]
COC(=O)c1cc(COC(=O)c2nc3nccc(C)n3n2)oc1C	0% (inactive)	–
Clc1ccc(-c2csc(-c3ccno3)n2)cc1	-5.36% (inactive)	–
O=[N+]([O-])c1ccc(NCCCN2CCOCC2)c([N+](=O)[O-])c1	-5.47% (inactive)	–
COc1ccc(CC(=O)Nc2ccc(S(=O)(=O)Nc3cc(OC)nc(OC)n3)cc2)cc1	23.3% (inactive)	–
O=C(O)CCCC(=O)N1CCc2cc(S(=O)(=O)N3CCc4ccccc43)ccc21	-4.13% (inactive)	–
O=C1CCCCC1(O)Cc1ccc2c(c1)OCO2 (stereo not drawn)	-3.89% (inactive)	–
O=c1cc(-c2ccccc2)oc2cccc(O)c12	-5.07% (inactive)	–
O=c1cc(-c2ccccc2)oc2cc(O)cc(O)c12	-12.6% (inactive)	–
CC(=O)c1cc2c(cc1NC(=O)Cc1ccsc1)OCO2	-0.37% (inactive)	–
O=C(C1CC(c2cccc(Br)c2)=NO1)N1CCc2ccccc2C1 (stereo not drawn)	-3.92% (inactive)	–
Cc1cccc(OCCn2nc(C(=O)O)c3ccccc3c2=O)c1	2.68% (inactive)	–
O=C(Nc1cccc2ccccc12)c1cccc([N+](=O)[O-])c1	-4.08% (inactive)	–
O=C(O)c1cccc([N+](=O)[O-])c1C(=O)Nc1cccc2ccccc12	-2.72% (inactive)	–
COc1cc(CN=Cc2c(O)n(Cc3ccccc3)c(=S)[nH]c2=O)cc(OC)c1	10.8% (inactive)	–
COc1c(O)ccc(/C=N/NC(=O)c2ccc3c(c2)OCCO3)c1[N+](=O)[O-]	2.38% (inactive)	–
COc1c(O)ccc(/C=N\NC(=O)c2ccc3c(c2)OCO3)c1[N+](=O)[O-]	12.7% (inactive)	–
O=C(c1cc(-c2ccncc2)nc2ccc(Cl)cc12)N1CCN(C(=O)C2CCCO2)CC1 (stereo not drawn)	-1.35% (inactive)	–
COC1=CC(=O)C=C(OC)C1=O	-8.21% (inactive)	–
CC/C=C\C/C=C\C/C=C\CCCCCCCC(=O)O	2.2% (inactive)	–
CN(CC(=O)Nc1ccccc1Cl)C(=O)CSc1nnc(-c2ccco2)o1	-1.47% (inactive)	–
CN1CCN(NC(=O)c2cc(S(=O)(=O)N3CCOCC3)c(Cl)cc2Cl)CC1	1.45% (inactive)	–
O=C(NC(C(=O)c1ccccc1)N1CCOCC1)c1cccs1 (stereo not drawn)	-6.21% (inactive)	–
